Laboratory results reported in PubChem BioAssay (NCI).
The panel holds about 79,000 compounds, 15% with a hit somewhere; the sample as a whole holds those more often. Unmarked numbers belong to inactive results. Active and inactive are the calls of the source. Rule as the data show it: active = growth inhibition above about 70%; inactive = the rest. Where a SMILES comes first, the peptide text is derived from it. [ ]: non-standard residue; d: D form. The star is where a group is joined. ξ: configuration not given here. ξF = NC(Cc1ccccc1)C(=O)O; Cbz = O=C(OCc1ccccc1)*; Aib = CC(C)(N)C(=O)O

Assay: NCI Yeast Anticancer Drug Screen. Data for the sgs1 mgt1 strain (AID 161);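 also: 0% = growth of cultures given vehicle only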
Details: S. cerevisiae sgs1 mgt1 strain, active compounds read high; at 50.0 µM unless noted
In short: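 Yeast cells carrying a defined DNA-repair defect were exposed to test compounds. Growth inhibition was measured relative to vehicle-treated controls.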

| Compound | growth inhibition |
| --- | --- |
| CCOC(=O)[C@]12C3C=CC(C3)C1C(=O)C1OC12 (stereo not given in full) | -19.3% |
| Cc1nnc(N)nc1C | -10.1% |
| Nc1nc2ncc(COc3ccc(C(=O)O)cc3)nc2c(=O)[nH]1 | 31.6% |
| COc1ccc(CCC(=O)c2ccc(N)cc2)cc1 | -0.65% |
| CC1CCC(C(=O)O)(C(Br)C(=O)O)CC1 (stereo not given) | -12.8% |
| CCCC1([N+](=O)[O-])c2ccccc2-c2ccc([N+](=O)[O-])cc21 (stereo not given) | 22.4% |
| CCN(CC)OC(=O)/C=C/c1ccccc1 | -10.3% |
| Cc1ccc(O)c(C=NCCN=Cc2cc(C)ccc2O)c1.[Cu+2] | 6.15% |
| O=C1c2ccccc2C(=O)N1/N=[N+](\[O-])c1ccccc1 | 17.2% |
| Cc1cc(C)c([N+](=O)[O-])cc1N | 26.6% |
| Cc1[nH]c(N)nc(=S)c1CCCNc1ccccc1 | 6.8% |
| CN(C)C(=S)/N=c1\ssc(=S)n1Cc1cccnc1 | 5.5% |
| ClC(Cl)CN(Cc1ccccc1)c1ncc[nH]1 | 28% |
| CC(C)(C)NC(=O)Nc1ccc2ccccc2c1 | -8.2% |
| COc1cc2ccc(Cc3nccc4cc(OC)c(OC)cc34)cc2cc1OC | 99% (active) |
| CC(=O)Nc1cc(S(=O)(=O)O)cc2cc(S(=O)(=O)O)cc(O)c12 | -0.05% |
| CC(=O)OC1COC(N2C(=O)C(=O)c3c(C)cc(Cl)nc32)C(OC(C)=O)C1OC(C)=O (stereo not given) | -22.4% |
| O=C(CC(CC(=O)C(c1ccccc1)c1ccccc1)c1ccccc1)C(c1ccccc1)c1ccccc1 | 61.9% |
| Cc1cnc(N)cn1 (tested in a mixture with another compound) | 1.1% |
| Cc1ccc(S(=O)(=O)CCN2CCN(C)CC2)cc1 | -12.7% |

| Compound | growth inhibition |
| --- | --- |
| Cc1nc(C(N)=S)sc1C(=O)C/C(=N/N)C(=O)Nc1ccc(Cl)cc1 | 3.2% |
| CC(=O)NNC(=O)C(N)Cc1ccc(O)cc1 (stereo not given) | 40.5% |
| CN(CCO)CCCC1COc2ccccc2O1 (stereo not given) | -21.1% |
| CC(=O)N1C(Nc2cnc3ccccc3c2)CCN1c1ccccc1 (stereo not given) | -13.8% |
| CC(C)C1CCC2C(CCC3C(C)(C(=O)O)CCCC23C)C1 (stereo not given) | -0.85% |
| COC(=O)C(C)(C)NC(=O)C(Cc1ccccc1)NC(=O)C(C)(C)NC(=O)OCc1ccccc1 (stereo not given) (Cbz-[Aib]-[ξF]-[Aib]-OMe) | -6.2% |
| COc1ccc(CCNS(=O)(=O)c2c(C)c(C)c(C)c(C)c2C)cc1OC | 5.1% |
| COc1ccc(/C=C2\C(=O)Nc3ccccc32)cc1OC | -9% |
| CCCCCC(Br)C(Br)CC(Br)C(Br)CC(Br)C(Br)CCCCC(=O)O (stereo not given) | 9.6% |
| Nc1cc(S(=O)(=O)O)c(O)c2c1C(=O)c1c(O)c(S(=O)(=O)O)cc(N)c1C2=O | -2.55% |
| N#CC(C(=S)Nc1ccccc1)=C1Nc2ccccc2N1 | -18.1% |
| N#CCc1nc(-c2cc3ccc(O)cc3oc2=O)cs1 | -25.9% |
| CN1C(=O)/C(=C2\SC(=O)N(CN3CCOCC3)C2=O)c2ccccc21 | -40% |
| O=c1n(-c2ccccc2)c(=O)n(-c2ccccc2)c(=O)n1-c1ccccc1 | -17.1% |
| COc1ccc(C(OC(=O)Oc2ccccc2)c2ccccc2)cc1 (stereo not given) | -6.9% |
| O=C(O)CS(=O)c1ccc2c3c(cccc13)C(=O)c1ccccc1-2 (stereo not given) | -38.5% |
| O=C(CCl)NNC1=Nc2ccc(Cl)cc2SC1 | 8.55% |
| Clc1ccc(C2ON=C(c3ccccc3)N2C23CC4CC(CC(C4)C2)C3)cc1Cl (stereo not given) | 2.8% |
| O=C(NC(NC(=O)c1ccccc1)c1ccccc1)c1ccccc1 | 1.25% |
| C1COC2(OC1)OCCCO2 | -7.85% |
